ALDH1A1 inh: qHTS Assay for Inhibitors of Aldehyde Dehydrogenase 1 (ALDH1A1); Purified ALDH1A1, NADH fluorescence, propionaldehyde substrate; AID 1030, 2008; Aldehyde dehydrogenase 1A1 (Homo sapiens), P00352; 7.3% of 220,000 active; Potency, µM (series often up to 75.3 µM), most hits filed as inhibitors; active means well fitted inhibition curve with a large enough effect, not every such curve was filed as active; inconclusive means small, poorly fitted or top-dose-only effect, or another doubt; inactive means no such curve, though single readings can be large or run the other way
KDM4E inh: qHTS Assay for Inhibitors of Human Jumonji Domain Containing 2E (JMJD2E) | JMJD2E catalytic domain, FDH-coupled NADH fluorescence (FDH is formaldehyde dehydrogenase) | 1.6% of 230,000 active | Lysine-specific demethylase 4E (Homo sapiens), B2RXH2 | Potency, µM (series often up to 57.1 µM), most hits filed as inhibitors; active means well fitted inhibition curve with a large enough effect, not every such curve was filed as active; inconclusive means small, poorly fitted or top-dose-only effect, or another doubt; inactive means no such curve, though single readings can be large or run the other way; further: nearly all actives have a fitted effect of over 50% in size
miR-21 act: qHTS Assay for Modulators of miRNAs and/orActivators of miR-21. Potency, µM (series often up to 38.3 µM), most hits filed as activators. 340,000 tested, under 10 active. AID 2288, 2010. HeLa miR-21 FLuc reporter, luciferase, 48 h;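 further: miR-21 action dims this reporter so a rising signal means less miR-21 action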
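Compounds were titrated across several concentrations (up to approximately 40 uM) and incubated 48 hours with HeLa miR-21-FLuc reporter cells (miR-21 target sequence downstream of FLuc, endogenous miR-21). Readout was firefly luciferase luminescence after lytic detection reagent.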
Lamin A splicing: qHTS Assay for Modulators of Lamin A Splicing; HeLa LMNA splicing GFP/RFP minigene ratio, 48 h; Potency, µM (top dose mostly 46.1 µM), most hits filed as inhibitors; 0.01% of 200,000 active; AID 1487, 2009; active means well fitted inhibition curve with a large enough effect in the signal ratio, with a control signal flat, not every such curve was filed as active; inconclusive means small, poorly fitted or top-dose-only effect, or effect the other way, or a change in a side signal; the % refers to the signal ratio
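Read-out is the ratio of GFP to DsRed2 object intensity, acquired by 488 nm laser-scanning cytometry on HeLa lamin A-EGFP minigene reporter cells. Compound incubation 48 hrs at 37 °C in Opti-MEM with 2% FBS; DMSO 0.5% final.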
Sfp inh: qHTS Assay for Inhibitors of Bacillus subtilis Sfp phosphopantetheinyl transferase (PPTase); AID 1490, 2009; Potency, µM, most hits filed as inhibitors; Biochemical Sfp PPTase activity, qHTS; 3.5% of 310,000 active;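 further: the enzyme is Sfp with the accession as filed and its product quenches rhodamine fluorescence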
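Sfp 15 nM + cpd, 15 min RT; start w/ rhodamine-CoA 5 uM, BHQ-2-YbbR 12.5 uM (final); 50 mM Hepes pH 7.6, 10 mM MgCl2, 0.01% NP-40, 0.01% BSA; read 525/598 nm at 0 and 30 min.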
G9a inh: qHTS Assay for Inhibitors of Histone Lysine Methyltransferase G9a; Histone-lysine N-methyltransferase EHMT2 (Homo sapiens), Q96KQ7; G9a H3K9 monomethylation, AlphaScreen, 2 h; Potency, µM (titrated, usually from 102 µM), hits mostly inhibitors; 8.8% of 350,000 active; AID 504332, 2011; further: nearly all actives have a fitted effect of over 75% in size
Target sequence (Q96KQ7 913-1193 limits assumed): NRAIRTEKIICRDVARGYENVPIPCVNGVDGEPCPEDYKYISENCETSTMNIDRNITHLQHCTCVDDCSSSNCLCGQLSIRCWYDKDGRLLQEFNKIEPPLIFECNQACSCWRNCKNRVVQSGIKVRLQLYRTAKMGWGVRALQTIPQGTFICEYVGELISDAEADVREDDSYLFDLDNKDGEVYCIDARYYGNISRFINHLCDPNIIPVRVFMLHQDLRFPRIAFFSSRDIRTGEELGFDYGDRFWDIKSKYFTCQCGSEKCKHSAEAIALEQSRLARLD
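Signal arises when biotinylated H3K9 peptide, once monomethylated, bridges streptavidin donor and antibody-captured acceptor beads. Enzyme at 20 nM was preincubated 15 min with test compounds; peptide 500 nM and SAM 20 uM then reacted for 2 h.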
Of the large screens only hits and unclear results are named; the others gave an inactive call. Compounds with a hit are over-represented: about 13% of the library has one in this group of screens. Unless noted, the call rests on the fitted dose curve; in most records, active means well fitted curve in the direction sought with a large enough effect; inconclusive means small, poorly fitted or top-dose-only effect, or another doubt; inactive means no such curve, though single readings can be large; an effect the other way counts as inactive or inconclusive.

COc1ccc2oc(=O)c(C(=O)N3CCN(C(=O)c4ccccc4)CC3)cc2c1	none (no result: ALDH1A1 inh, KDM4E inh, Lamin A splicing)
O=c1n(Cc2ccc(F)cc2Cl)c2ccccc2c2nc(-c3ccccc3)nn12	none (no result: ALDH1A1 inh, KDM4E inh, Sfp inh)
O=S(=O)(Nc1ccc(O)c(NS(=O)(=O)c2ccccc2)c1)c1ccccc1	Sfp inh 39.8µM, G9a inh 0.316µM (no result: ALDH1A1 inh, KDM4E inh, Lamin A splicing)
O=C(Nc1ccc(Cl)c(C(=O)N2CCOCC2)c1)c1ccccc1	G9a inh 44.7µM (no result: ALDH1A1 inh, KDM4E inh, Lamin A splicing)
COc1ccc2nc(C)cc(N/N=C/c3cccc(OC)c3O)c2c1	Sfp inh inconclusive, G9a inh 45µM (no result: ALDH1A1 inh, KDM4E inh, Lamin A splicing)
Cn1c(C23CC4CC(CC(C4)C2)C3)n[nH]c1=S	G9a inh 22.4µM
COc1cc2nc(C3CCC3)nc(N3CCN(c4ccccc4OC)CC3)c2cc1OC	ALDH1A1 inh 28.2µM, Lamin A splicing inconclusive, G9a inh inconclusive
O=C(Nc1nc(-c2ccccc2)cs1)c1ccc2c(=O)n3c(nc2c1)CCCCC3	ALDH1A1 inh 28µM, KDM4E inh inconclusive, Lamin A splicing inconclusive
Cc1ccc(NC(=O)CCNS(=O)(=O)c2ccc(Br)s2)cc1	none (no result: ALDH1A1 inh, KDM4E inh, Lamin A splicing)
O=C(CN1CCCc2ccccc21)NC(=O)NC1CCCCC1	ALDH1A1 inh inconclusive, KDM4E inh inconclusive, Sfp inh inconclusive, G9a inh 70.8µM (no result: Lamin A splicing)
CCOC(=O)c1ccc2c(c1)C(=O)N(C1CCCCC1)C2=O	ALDH1A1 inh 22.4µM
Cc1nc2cc(C(F)(F)F)ccc2n1CCNc1nc(-c2ccc(F)cc2)cs1	G9a inh 28.2µM (no result: ALDH1A1 inh, KDM4E inh, Lamin A splicing)
Cc1ccc(NC(=O)c2ccc(=O)n(Cc3ccccc3C)c2)c(C)c1	none (no result: ALDH1A1 inh, KDM4E inh, Sfp inh)
Cn1c(C(=O)N2CCN(Cc3ccccc3)CC2)cc2c(=O)n(C)c3ccccc3c21	ALDH1A1 inh inconclusive, KDM4E inh inconclusive, G9a inh 44.7µM
O=C(/C(=C/O)N=Nc1ccccc1Cl)c1ccccc1	ALDH1A1 inh 7.9µM, Lamin A splicing inconclusive, G9a inh 40µM
COC(=O)c1ccc(NC(=S)N2CCN(C(=O)c3ccco3)CC2)cc1	Sfp inh 44.7µM, G9a inh 31.6µM (no result: ALDH1A1 inh, KDM4E inh, Lamin A splicing)
CC1CC1C(=O)Nc1nc(-c2ccccc2)cs1 (stereo not drawn)	ALDH1A1 inh 10µM, Lamin A splicing inconclusive
CC/C(C)=N/Nc1nc2c(c(=O)[nH]c(=O)n2C)n1Cc1ccccc1	none (no result: ALDH1A1 inh, KDM4E inh, Lamin A splicing)
COc1ccc(OC)c(C2=Nn3c(nnc3-c3ccccc3OC)SC2)c1	none (no result: ALDH1A1 inh, KDM4E inh, miR-21 act, Lamin A splicing, G9a inh)
CCN1CCN(C(=O)c2cc3c(=O)n(C)c4ccccc4c3n2C)CC1	ALDH1A1 inh inconclusive, G9a inh inconclusive
O=C(CSc1nnnn1Cc1ccccc1)N1CCN(c2ccccc2)CC1	ALDH1A1 inh inconclusive, G9a inh 45µM
CC1=C(C(=O)OCc2ccccc2)C(c2ccc(-c3ccccc3)cc2)NC(=O)N1CCCCCC(=O)O (stereo not drawn)	G9a inh 35.5µM
Cc1ccn2cc(CNS(=O)(=O)c3ccc4ccccc4c3)nc2c1	G9a inh 71µM (no result: ALDH1A1 inh, KDM4E inh, Lamin A splicing)
COc1ccc(-c2noc(CSc3nnc(-c4ccncc4)n3-c3ccccc3)n2)cc1	none (no result: ALDH1A1 inh, KDM4E inh, Lamin A splicing, Sfp inh)
CCn1nnnc1SCC(=O)NC1CCCC1	none
Cc1c(O)ccc(NS(=O)(=O)c2ccccc2)c1C	ALDH1A1 inh inconclusive
Cc1cccc(N=N/C(=C\O)C(=O)c2ccc(Br)cc2)c1	ALDH1A1 inh inconclusive, Lamin A splicing inconclusive, G9a inh 11µM
COC(=O)NNC(=S)Nc1cc(OC)ccc1OC	ALDH1A1 inh 25.1µM, Sfp inh inconclusive, G9a inh 44.7µM
CC1CCC/C(=C\Nc2ccc(C(=O)O)c(O)c2)C1=O (stereo not drawn)	KDM4E inh inconclusive, Sfp inh 50.1µM, G9a inh 44.7µM (no result: ALDH1A1 inh, Lamin A splicing)
Cc1c(Nc2cc(N3CCOCC3)c3nonc3c2[N+](=O)[O-])c(=O)n(-c2ccccc2)n1C	G9a inh inconclusive (no result: Lamin A splicing)
CC(=O)c1cccc(NC(=O)N2C3CCCC2CC(NC(=O)C2CC2)C3)c1 (stereo not drawn)	none (no result: ALDH1A1 inh, KDM4E inh, Lamin A splicing)

Compound activity: PubChem, National Center for Advancing Translational Sciences (NCATS)
